# Results: paper PMC7862700, “An all-to-all approach to the identification of sequence-specific readers for epigenetic DNA modifications on cytosine”
# Assays:
# Experiment in all cases: DAPPL (digital affinity profiling via proximity ligation, sequencing); 10 mM Tris-HCl pH 7.5, 50 mM NaCl, 1 mM DTT, 4% glycerol, room temperature, 30 min; GST-TFs on glutathione beads, 16-mer random dsDNA library, 0.1% formaldehyde crosslink after washing; high values mean tight binding
# FEV = target: T1, FEV (Homo sapiens, UniProt Q99581 1-238); details: protein: recombinant; tags: N-terminal GST; dsDNA, one strand shown
# T1 sequence: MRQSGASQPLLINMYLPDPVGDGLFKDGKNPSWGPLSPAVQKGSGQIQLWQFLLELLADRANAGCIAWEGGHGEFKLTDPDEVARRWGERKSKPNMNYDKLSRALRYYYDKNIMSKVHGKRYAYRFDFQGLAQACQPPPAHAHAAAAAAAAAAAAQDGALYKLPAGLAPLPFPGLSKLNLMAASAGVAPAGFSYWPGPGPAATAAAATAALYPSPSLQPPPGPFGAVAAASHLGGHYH
# How it was run: (§1)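 Human transcription factors fused to GST were expressed in yeast, captured on glutathione beads, given DNA barcodes and pooled with a GST-only negative control. Pools were incubated with 200 nmole of a 16-mer random double-stranded DNA library in Tris/NaCl/DTT/glycerol buffer at room temperature for 30 min. They were then washed, crosslinked with 0.1% formaldehyde, proximity-ligated (BsaI/T4 ligase, 1 h, 37 °C), PCR-amplified and sequenced on an Illumina NextSeq500. Binding signal is each 6-mer's read frequency for a factor divided by its frequency for the GST control.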
# ETV5 = ETV5 (Homo sapiens, UniProt P41161 1-510); details: protein: recombinant; tags: N-terminal GST; dsDNA, one strand shown
# Chain of ETV5 (P41161 whole entry): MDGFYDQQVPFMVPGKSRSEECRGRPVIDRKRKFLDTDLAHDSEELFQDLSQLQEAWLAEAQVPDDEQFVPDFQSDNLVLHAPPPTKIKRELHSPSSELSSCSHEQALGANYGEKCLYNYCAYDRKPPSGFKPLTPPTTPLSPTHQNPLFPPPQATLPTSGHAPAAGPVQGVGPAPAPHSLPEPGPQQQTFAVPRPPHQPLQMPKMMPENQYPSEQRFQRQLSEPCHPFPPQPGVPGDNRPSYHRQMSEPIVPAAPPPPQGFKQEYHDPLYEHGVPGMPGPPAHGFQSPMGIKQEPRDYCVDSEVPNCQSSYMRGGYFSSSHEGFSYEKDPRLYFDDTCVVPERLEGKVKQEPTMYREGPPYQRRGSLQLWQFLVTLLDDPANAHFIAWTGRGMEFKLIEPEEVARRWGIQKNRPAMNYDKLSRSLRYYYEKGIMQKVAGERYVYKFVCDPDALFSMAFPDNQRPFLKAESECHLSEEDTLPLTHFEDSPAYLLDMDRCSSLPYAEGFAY
# How it was run: as §1
# HSF1 = HSF1 (Homo sapiens, UniProt Q00613 1-529); details: protein: recombinant; tags: N-terminal GST; chain copies: 3; dsDNA, one strand shown
# Chain of HSF1 (Q00613 whole entry): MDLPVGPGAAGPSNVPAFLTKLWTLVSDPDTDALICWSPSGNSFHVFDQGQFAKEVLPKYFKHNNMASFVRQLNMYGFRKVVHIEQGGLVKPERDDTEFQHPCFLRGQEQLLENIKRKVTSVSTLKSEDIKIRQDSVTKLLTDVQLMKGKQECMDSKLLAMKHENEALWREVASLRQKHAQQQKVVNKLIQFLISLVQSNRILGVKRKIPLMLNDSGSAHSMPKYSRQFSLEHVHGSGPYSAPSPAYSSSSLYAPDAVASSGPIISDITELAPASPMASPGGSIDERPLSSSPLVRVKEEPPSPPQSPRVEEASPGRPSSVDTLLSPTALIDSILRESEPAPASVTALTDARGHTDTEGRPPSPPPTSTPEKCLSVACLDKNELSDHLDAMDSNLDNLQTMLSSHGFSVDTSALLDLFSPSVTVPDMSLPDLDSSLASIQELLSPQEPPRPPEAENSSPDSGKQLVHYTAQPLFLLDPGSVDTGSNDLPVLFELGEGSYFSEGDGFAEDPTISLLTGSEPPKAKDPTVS
# How it was run: as §1
# SPIC = target: T2, SPIC (Homo sapiens, UniProt Q8N5J4 1-248); details: protein: recombinant; tags: N-terminal GST; dsDNA, one strand shown
# T2 sequence: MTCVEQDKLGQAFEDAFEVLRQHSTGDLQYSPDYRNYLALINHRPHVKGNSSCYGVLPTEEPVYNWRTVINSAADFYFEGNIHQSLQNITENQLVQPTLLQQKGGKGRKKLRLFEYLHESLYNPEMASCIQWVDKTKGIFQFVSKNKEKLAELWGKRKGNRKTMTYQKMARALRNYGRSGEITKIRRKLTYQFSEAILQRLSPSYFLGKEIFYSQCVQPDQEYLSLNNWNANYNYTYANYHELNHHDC
# How it was run: as §1
# ELF4 = ELF4 (Homo sapiens, UniProt Q99607 1-663); details: protein: recombinant; tags: N-terminal GST; dsDNA, one strand shown
# Chain of ELF4 (Q99607 whole entry): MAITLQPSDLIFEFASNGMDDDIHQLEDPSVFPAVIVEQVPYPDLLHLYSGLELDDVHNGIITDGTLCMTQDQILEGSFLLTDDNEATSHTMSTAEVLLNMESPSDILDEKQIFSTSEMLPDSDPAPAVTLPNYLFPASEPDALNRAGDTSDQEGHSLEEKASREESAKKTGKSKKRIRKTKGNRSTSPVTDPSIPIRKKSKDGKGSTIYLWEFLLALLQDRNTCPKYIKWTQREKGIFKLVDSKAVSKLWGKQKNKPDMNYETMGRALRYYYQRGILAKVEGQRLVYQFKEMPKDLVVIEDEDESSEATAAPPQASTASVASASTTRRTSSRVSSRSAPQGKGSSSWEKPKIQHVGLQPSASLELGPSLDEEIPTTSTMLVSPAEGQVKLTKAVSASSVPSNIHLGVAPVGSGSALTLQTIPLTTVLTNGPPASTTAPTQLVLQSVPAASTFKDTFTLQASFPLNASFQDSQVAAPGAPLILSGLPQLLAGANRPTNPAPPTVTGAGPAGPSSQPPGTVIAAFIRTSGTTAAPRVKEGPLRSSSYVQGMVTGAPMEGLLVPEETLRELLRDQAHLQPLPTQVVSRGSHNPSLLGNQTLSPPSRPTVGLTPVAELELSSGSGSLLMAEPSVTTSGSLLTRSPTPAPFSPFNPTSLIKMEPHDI
# How it was run: as §1
# ELK4 = target: T3, ELK4 (Homo sapiens, UniProt P28324-2 1-405); details: protein: recombinant; tags: N-terminal GST; dsDNA, one strand shown
# T3 sequence: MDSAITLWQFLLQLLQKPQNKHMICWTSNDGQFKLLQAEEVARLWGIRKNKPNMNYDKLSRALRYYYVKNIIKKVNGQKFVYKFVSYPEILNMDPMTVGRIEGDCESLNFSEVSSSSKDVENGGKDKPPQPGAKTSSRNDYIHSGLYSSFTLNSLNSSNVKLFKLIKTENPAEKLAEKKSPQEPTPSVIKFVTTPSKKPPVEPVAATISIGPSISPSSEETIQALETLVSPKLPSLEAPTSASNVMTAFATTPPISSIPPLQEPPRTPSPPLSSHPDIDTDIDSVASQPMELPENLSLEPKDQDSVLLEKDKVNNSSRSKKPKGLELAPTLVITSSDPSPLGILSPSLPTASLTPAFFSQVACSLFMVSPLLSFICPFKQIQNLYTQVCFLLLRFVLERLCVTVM
# How it was run: as §1
# ETV2 = target: T4, ETV2 (Homo sapiens, UniProt O00321 1-342); details: protein: recombinant; tags: N-terminal GST; dsDNA, one strand shown
# T4 sequence: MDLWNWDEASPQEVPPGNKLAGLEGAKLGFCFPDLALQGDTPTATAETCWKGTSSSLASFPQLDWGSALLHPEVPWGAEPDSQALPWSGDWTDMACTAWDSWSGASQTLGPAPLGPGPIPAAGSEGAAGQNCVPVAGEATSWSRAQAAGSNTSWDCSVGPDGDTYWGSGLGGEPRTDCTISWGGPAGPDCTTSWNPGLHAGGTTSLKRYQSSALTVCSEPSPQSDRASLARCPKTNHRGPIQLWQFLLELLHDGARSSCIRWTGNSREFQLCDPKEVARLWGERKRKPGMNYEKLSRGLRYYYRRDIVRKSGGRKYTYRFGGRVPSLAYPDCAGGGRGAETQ
# How it was run: as §1
# ELF3 = target: T5, ELF3 (Homo sapiens, UniProt P78545 1-371); details: protein: recombinant; tags: N-terminal GST; dsDNA, one strand shown
# T5 sequence: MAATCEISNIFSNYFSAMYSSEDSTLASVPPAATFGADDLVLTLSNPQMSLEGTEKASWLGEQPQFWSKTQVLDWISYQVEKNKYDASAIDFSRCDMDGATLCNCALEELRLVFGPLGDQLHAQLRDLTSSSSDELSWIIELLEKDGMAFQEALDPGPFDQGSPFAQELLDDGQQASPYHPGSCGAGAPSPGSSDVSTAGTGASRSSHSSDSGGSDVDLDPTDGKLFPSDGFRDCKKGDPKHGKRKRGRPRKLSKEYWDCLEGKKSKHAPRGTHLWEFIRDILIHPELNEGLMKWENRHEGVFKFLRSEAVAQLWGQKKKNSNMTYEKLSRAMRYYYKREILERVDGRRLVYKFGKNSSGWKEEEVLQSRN
# How it was run: as §1
# CRX = CRX (Homo sapiens, UniProt O43186 1-299); details: protein: recombinant; tags: N-terminal GST; dsDNA, one strand shown
# Chain of CRX (O43186 whole entry): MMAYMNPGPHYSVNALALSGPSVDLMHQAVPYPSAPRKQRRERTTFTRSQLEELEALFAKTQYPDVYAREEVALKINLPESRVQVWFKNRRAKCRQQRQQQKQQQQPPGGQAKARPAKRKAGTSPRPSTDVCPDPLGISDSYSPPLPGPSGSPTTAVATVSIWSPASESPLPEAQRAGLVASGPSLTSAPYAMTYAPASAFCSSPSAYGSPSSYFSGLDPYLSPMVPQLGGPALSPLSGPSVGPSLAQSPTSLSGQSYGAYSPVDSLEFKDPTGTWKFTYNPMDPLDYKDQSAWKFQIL
# How it was run: as §1
# ETV1 = ETV1 (Homo sapiens, UniProt P50549 1-477); details: protein: recombinant; tags: N-terminal GST; dsDNA, one strand shown
# Chain of ETV1 (P50549 whole entry): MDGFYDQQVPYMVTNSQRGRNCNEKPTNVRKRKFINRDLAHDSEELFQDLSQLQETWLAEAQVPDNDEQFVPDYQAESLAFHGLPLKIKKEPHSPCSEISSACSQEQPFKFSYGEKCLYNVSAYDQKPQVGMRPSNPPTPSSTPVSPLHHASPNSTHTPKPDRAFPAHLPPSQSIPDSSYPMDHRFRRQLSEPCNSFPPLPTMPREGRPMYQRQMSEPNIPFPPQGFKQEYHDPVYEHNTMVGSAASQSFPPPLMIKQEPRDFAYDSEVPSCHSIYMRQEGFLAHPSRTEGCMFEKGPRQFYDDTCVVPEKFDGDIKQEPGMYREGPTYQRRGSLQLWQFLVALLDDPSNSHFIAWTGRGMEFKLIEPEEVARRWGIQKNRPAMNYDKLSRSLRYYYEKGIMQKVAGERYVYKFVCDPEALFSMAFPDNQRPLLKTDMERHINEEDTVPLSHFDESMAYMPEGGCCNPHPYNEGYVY
# How it was run: as §1
# ERF = target: T6, ERF (Homo sapiens, UniProt P50548 1-548); details: protein: recombinant; tags: N-terminal GST; dsDNA, one strand shown
# T6 sequence: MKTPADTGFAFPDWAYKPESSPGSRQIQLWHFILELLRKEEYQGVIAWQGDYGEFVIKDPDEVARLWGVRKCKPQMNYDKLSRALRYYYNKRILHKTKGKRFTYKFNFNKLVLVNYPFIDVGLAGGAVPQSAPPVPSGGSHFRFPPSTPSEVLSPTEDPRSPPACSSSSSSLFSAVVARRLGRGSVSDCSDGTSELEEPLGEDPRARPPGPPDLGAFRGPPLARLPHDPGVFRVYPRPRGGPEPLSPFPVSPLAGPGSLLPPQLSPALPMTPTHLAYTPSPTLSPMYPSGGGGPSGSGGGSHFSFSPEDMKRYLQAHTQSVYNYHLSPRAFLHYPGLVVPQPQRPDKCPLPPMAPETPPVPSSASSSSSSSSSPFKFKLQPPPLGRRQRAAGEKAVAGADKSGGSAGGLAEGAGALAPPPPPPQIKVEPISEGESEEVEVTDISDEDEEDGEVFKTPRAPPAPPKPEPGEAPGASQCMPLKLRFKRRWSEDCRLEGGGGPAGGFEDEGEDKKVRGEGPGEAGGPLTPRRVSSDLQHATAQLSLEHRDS
# How it was run: as §1
# ETV3L = target: T7, ETV3L (Homo sapiens, UniProt Q6ZN32 1-361); details: protein: recombinant; tags: N-terminal GST; dsDNA, one strand shown
# T7 sequence: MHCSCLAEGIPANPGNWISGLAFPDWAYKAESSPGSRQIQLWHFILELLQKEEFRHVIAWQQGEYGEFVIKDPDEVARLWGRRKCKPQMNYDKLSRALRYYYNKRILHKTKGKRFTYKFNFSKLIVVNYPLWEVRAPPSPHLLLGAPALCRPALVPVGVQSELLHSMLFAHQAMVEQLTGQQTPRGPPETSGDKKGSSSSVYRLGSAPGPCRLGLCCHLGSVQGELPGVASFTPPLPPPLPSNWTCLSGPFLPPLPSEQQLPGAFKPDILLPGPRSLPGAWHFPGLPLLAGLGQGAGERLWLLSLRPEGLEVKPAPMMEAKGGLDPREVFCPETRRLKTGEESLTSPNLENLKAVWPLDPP
# How it was run: as §1
# ETS2 = target: T8, ETS2 (Homo sapiens, UniProt P15036 1-469); details: protein: recombinant; tags: N-terminal GST; dsDNA, one strand shown
# T8 sequence: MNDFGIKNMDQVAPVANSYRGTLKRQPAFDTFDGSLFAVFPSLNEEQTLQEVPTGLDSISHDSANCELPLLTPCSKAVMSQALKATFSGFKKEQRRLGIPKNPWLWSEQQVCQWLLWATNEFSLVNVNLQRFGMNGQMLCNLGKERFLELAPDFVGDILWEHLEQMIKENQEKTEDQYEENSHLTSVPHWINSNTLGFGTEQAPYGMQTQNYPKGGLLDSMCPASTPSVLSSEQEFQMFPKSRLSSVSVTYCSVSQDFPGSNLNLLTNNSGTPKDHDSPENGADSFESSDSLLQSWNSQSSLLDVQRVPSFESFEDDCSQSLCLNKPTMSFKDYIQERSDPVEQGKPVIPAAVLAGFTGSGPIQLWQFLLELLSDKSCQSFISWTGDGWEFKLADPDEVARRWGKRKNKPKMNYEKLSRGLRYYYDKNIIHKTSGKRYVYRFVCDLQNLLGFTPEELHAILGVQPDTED
# How it was run: as §1
# SPDEF = target: T9, SPDEF (Homo sapiens, UniProt O95238 1-335); details: protein: recombinant; tags: N-terminal GST; dsDNA, one strand shown
# T9 sequence: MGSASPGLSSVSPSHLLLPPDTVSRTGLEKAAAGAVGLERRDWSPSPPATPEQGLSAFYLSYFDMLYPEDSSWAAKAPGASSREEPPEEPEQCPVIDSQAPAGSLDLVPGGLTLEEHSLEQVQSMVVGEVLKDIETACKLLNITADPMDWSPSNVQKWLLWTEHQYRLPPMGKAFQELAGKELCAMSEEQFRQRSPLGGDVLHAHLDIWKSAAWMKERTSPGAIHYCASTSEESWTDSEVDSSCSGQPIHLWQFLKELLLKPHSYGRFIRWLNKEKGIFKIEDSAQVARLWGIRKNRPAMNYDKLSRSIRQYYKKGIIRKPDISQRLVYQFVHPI
# How it was run: as §1
# ETV7 = target: T10, ETV7 (Homo sapiens, UniProt Q9Y603 1-341); details: protein: recombinant; tags: N-terminal GST; dsDNA, one strand shown
# T10 sequence: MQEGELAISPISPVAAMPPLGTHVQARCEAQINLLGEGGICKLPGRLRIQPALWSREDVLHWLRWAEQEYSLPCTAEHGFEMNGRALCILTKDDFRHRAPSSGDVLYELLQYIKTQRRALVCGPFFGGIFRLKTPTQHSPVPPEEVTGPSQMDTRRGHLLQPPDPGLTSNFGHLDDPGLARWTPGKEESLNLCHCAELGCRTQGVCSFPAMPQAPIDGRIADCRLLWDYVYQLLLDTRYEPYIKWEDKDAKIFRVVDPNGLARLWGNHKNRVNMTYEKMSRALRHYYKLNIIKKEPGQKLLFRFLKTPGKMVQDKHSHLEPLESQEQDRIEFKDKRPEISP
# How it was run: as §1
# ELF5 = target: T11, ELF5 (Homo sapiens, UniProt Q9UKW6-2 1-255); details: protein: recombinant; tags: N-terminal GST; dsDNA, one strand shown
# T11 sequence: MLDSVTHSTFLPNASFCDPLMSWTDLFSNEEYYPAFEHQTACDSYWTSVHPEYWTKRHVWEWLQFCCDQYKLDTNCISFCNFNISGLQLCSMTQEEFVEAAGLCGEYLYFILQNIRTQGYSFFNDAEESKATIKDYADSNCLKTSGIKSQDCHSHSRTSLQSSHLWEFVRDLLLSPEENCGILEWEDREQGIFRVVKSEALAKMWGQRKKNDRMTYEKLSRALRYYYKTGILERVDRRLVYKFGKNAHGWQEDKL
# How it was run: as §1
# ETV3 = target: T12, ETV3 (Homo sapiens, UniProt P41162-2 1-143); details: protein: recombinant; tags: N-terminal GST; dsDNA, one strand shown
# T12 sequence: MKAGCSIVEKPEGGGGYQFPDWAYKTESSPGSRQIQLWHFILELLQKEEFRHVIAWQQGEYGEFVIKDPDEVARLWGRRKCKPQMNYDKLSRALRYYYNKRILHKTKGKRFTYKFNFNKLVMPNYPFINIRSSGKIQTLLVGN
# How it was run: as §1
# ETV6 = ETV6 (Homo sapiens, UniProt P41212 1-452); details: protein: recombinant; tags: N-terminal GST; dsDNA, one strand shown
# Chain of ETV6 (P41212 whole entry): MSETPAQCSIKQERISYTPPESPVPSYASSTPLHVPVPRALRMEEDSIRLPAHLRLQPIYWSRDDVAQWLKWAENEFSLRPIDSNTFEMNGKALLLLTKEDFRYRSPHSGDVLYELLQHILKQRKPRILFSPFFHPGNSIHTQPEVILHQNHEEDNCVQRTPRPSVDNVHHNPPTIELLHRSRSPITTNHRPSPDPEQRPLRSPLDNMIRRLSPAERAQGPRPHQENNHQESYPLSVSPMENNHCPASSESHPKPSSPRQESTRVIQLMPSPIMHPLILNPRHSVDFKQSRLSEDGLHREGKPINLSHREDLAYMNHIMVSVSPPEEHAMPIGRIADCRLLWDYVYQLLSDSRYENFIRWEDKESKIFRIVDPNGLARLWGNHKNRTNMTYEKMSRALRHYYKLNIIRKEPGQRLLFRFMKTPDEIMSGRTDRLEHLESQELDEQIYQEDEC
# How it was run: as §1
sequence,measurement,setting,value
AAGTAC,binding signal,FEV,"1.52 fold enrichment (6-mer frequency, TF over GST control)"
same,binding signal,ETV5,"1.59 fold enrichment (6-mer frequency, TF over GST control)"
same,binding signal,HSF1,"1.29 fold enrichment (6-mer frequency, TF over GST control)"
same,binding signal,SPIC,"1.58 fold enrichment (6-mer frequency, TF over GST control)"
same,binding signal,ELF4,"1.5 fold enrichment (6-mer frequency, TF over GST control)"
same,binding signal,ELK4,"1.32 fold enrichment (6-mer frequency, TF over GST control)"
same,binding signal,ETV2,"1.41 fold enrichment (6-mer frequency, TF over GST control)"
same,binding signal,ELF3,"1.68 fold enrichment (6-mer frequency, TF over GST control)"
same,binding signal,CRX,"1.34 fold enrichment (6-mer frequency, TF over GST control)"
same,binding signal,ETV1,"1.49 fold enrichment (6-mer frequency, TF over GST control)"
same,binding signal,ERF,"1.42 fold enrichment (6-mer frequency, TF over GST control)"
same,binding signal,ETV3L,"1.39 fold enrichment (6-mer frequency, TF over GST control)"
same,binding signal,ETS2,"1.59 fold enrichment (6-mer frequency, TF over GST control)"
same,binding signal,SPDEF,"1.92 fold enrichment (6-mer frequency, TF over GST control)"
same,binding signal,ETV7,"1.65 fold enrichment (6-mer frequency, TF over GST control)"
same,binding signal,ELF5,"1.69 fold enrichment (6-mer frequency, TF over GST control)"
same,binding signal,ETV3,"1.62 fold enrichment (6-mer frequency, TF over GST control)"
same,binding signal,ETV6,"1.85 fold enrichment (6-mer frequency, TF over GST control)"
